Screening data: PubChem BioAssay, National Center for Advancing Translational Sciences (NCATS)
Only some compounds are listed: those with a hit (about 11% of all), similar ones and a draw of the others.
ALDH1A1 inh – qHTS Assay for Inhibitors of Aldehyde Dehydrogenase 1 (ALDH1A1); Aldehyde dehydrogenase 1A1 (Homo sapiens), P00352; Purified ALDH1A1, NADH fluorescence, propionaldehyde substrate; hit rate 7.3% among 220,000; Potency, µM (doses to about 75.3 µM), hits mostly inhibitors
JMJD2E inh – qHTS Assay for Inhibitors of Human Jumonji Domain Containing 2E (JMJD2E) | Lysine-specific demethylase 4E (Homo sapiens), B2RXH2 | JMJD2E catalytic domain, FDH-coupled NADH fluorescence (FDH is formaldehyde dehydrogenase) | Potency, µM (top dose mostly 57.1 µM), actives largely listed as inhibitors | hit rate 1.6% among 230,000; note: nearly all actives have a fitted effect of over 50% in size
Target sequence (B2RXH2 1-337 limits assumed): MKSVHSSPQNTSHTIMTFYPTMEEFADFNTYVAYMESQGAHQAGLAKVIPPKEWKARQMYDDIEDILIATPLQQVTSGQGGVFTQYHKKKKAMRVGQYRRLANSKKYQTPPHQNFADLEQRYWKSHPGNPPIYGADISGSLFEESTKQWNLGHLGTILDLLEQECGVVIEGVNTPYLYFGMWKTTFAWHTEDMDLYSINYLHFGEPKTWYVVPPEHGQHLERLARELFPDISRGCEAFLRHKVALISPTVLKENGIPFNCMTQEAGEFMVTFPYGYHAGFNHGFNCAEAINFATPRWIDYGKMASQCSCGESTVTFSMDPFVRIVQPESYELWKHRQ
HPGD inh – qHTS Assay for Inhibitors of HPGD (15-Hydroxyprostaglandin Dehydrogenase). Potency, µM, actives largely listed as inhibitors. AID 894, 2007. purified HPGD, NADH fluorescence kinetic, PGE2 substrate. hit rate 4.3% among 150,000. 15-hydroxyprostaglandin dehydrogenase [NAD(+)] (Homo sapiens), P15428
Target sequence (P15428 whole entry, looked up): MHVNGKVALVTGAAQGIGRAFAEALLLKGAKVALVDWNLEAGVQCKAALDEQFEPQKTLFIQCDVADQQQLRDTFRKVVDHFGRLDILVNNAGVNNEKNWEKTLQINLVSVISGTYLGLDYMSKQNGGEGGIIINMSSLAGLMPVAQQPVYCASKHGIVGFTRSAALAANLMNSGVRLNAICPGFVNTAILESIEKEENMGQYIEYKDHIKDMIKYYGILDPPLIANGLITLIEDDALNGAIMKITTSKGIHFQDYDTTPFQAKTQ
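NADH formation kinetics: reaction with 30 uM PGE2 and 1 mM NAD+ (final), 20 nM enzyme, Tris-HCl pH 8 with Tween 20, after 15 min compound preincubation at room temperature. Fluorescence change, last versus first of five reads.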
PNC inhibitor – High Content Assay for Compounds that inhibit the Assembly of the Perinucleolar Compartment. activity change (PNC), negative = inhibition, % at 10 µM. hit rate 3.1% among 140,000. PC3M PTB-GFP, PNC prevalence imaging, 16 h; hits give low values;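 active = readout at or below -70, meaning at least 70% loss of cells showing the perinucleolar compartment, a nuclear body marking cancer cells; inconclusive = readout between -30 and a set limit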
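Read-out is percentage of cells bearing a perinucleolar compartment, from automated 20x imaging of fixed, Hoechst-stained PC3M PTB-GFP cells. Cells were seeded 4 h, then exposed 16 h to compound (23 nl of library stock) in duplicate plates.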
Each line names hits and unclear results; the compound was inactive in the other large screens; ! = a repeat was not active. Unless noted, calls come from the whole dose curve; as a rule, active = well fitted inhibition curve with a large enough effect (not every such curve was filed as active); inconclusive = small, poorly fitted or top-dose-only effect, or another doubt; inactive = no such curve, though single readings can be large or run the other way.

COc1ccc(C(C)=O)cc1COc1ncnc2ccccc12	ALDH1A1 inh 1.8µM (no result: HPGD inh, PNC inhibitor)
N=C1/C(=C/c2ccc(OC(=O)c3ccco3)cc2)C(=O)N=C2SC=CN12	ALDH1A1 inh inconclusive, JMJD2E inh 14µM (no result: HPGD inh, PNC inhibitor)
C1C[C@@H]2CN(CCCN3CCOCC3)[C@@H](C1)O2	none (no result: JMJD2E inh, PNC inhibitor)
CC(C)(C#N)O[C@H]1OC(CO)C(O)C(O)C1O (stereo partly drawn)	none (no result: PNC inhibitor)
O=C1NC(=O)N(Cc2ccccc2)C(=O)/C1=C/c1cnc(-c2ccccc2)nc1	JMJD2E inh 22µM (no result: HPGD inh, PNC inhibitor)
CCCCCCCCCCCCCCC[C@@H](O)[C@@H](N)COP(=O)(O)O	none (no result: PNC inhibitor)
Nc1ccc(Cl)cc1C(=O)c1ccccc1	none (no result: HPGD inh, PNC inhibitor)
O=C1CC2OCC=C3CN4CC[C@]56c7ccccc7N1[C@H]5[C@H]2C3C[C@H]46 (stereo partly drawn)	none (no result: PNC inhibitor)
CCCCC/C=C\C/C=C\C/C=C\C/C=C\CCCC(=O)N(Cc1ccc(O)c(Cl)c1)Cc1ccc(O)c(Cl)c1	ALDH1A1 inh 3.5µM (no result: JMJD2E inh, PNC inhibitor)
Cc1oc2ccc(OC(=O)N(C)C)cc2c1C(=O)OC(C)C	none
Nc1ncnc2c1ncn2[C@@H]1O[C@H](COP(=O)(O)CP(=O)(O)OP(=O)(O)O)[C@@H](O)[C@H]1O	none (no result: JMJD2E inh, HPGD inh, PNC inhibitor)
COc1cc(=O)[nH]c(SCc2c(F)c(F)c(F)c(F)c2F)n1	HPGD inh 16µM
Nc1cc(Cl)ccc1Cl	none (no result: JMJD2E inh, PNC inhibitor)
CC1(C)C(C=C(Cl)Cl)C1C(=O)OC(C#N)c1cccc(Oc2ccccc2)c1 (stereo not drawn)	ALDH1A1 inh 25µM! (no result: JMJD2E inh, PNC inhibitor)
CC/C=C\C/C=C\C/C=C\C/C=C\C/C=C\CCCC(=O)NCCCC(=O)O	none (no result: PNC inhibitor)
CC(C)(Cl)Cl	none (no result: JMJD2E inh, PNC inhibitor)
CCCCC/C=C\C/C=C\C/C=C\C/C=C\CCCC(=O)NCC(=O)O	JMJD2E inh 22µM!, HPGD inh 28µM! (no result: PNC inhibitor)
CCCCC/C=C\C/C=C\C/C=C\C/C=C\CCCC(=O)NC(C)C(=O)O (stereo not drawn)	none (no result: PNC inhibitor)
Oc1ccc(Cl)cc1Sc1cc(Cl)ccc1O	ALDH1A1 inh inconclusive, HPGD inh 2.5µM (no result: JMJD2E inh, PNC inhibitor)
C[C@H]1O[C@@H](O[C@H]2[C@@H](O)C[C@H](O[C@H]3[C@@H](O)C[C@H](O[C@H]4CC[C@]5(C)C6CC[C@]7(C)[C@@H](C8=CC(=O)OC8)CC[C@]7(O)C6CC[C@@H]5C4)O[C@@H]3C)O[C@@H]2C)C[C@H](O)[C@@H]1O (stereo partly drawn)	none (no result: PNC inhibitor)
[Cl-].[Cl-].[Hg+2]	ALDH1A1 inh 0.14µM, HPGD inh 0.1µM (no result: JMJD2E inh, PNC inhibitor)
CCCN(CCC)C1Cc2cc(OC)c(OC)cc2C1	ALDH1A1 inh 22µM! (no result: PNC inhibitor)
c1ccc2c(c1)CN1CCCC1=N2	none (no result: PNC inhibitor)
C=C(C)C(=O)OCC1CO1 (stereo not drawn)	ALDH1A1 inh inconclusive (no result: JMJD2E inh, PNC inhibitor)
O=c1ccc(=O)[nH][nH]1	ALDH1A1 inh inconclusive (no result: JMJD2E inh, PNC inhibitor)
N#C/C(=C\c1ccc(O)c(O)c1)C(=O)NCCCNC(=O)/C(C#N)=C/c1ccc(O)c(O)c1	ALDH1A1 inh inconclusive, JMJD2E inh 3.5µM, HPGD inh 16µM (no result: PNC inhibitor)
CC(=O)OCC(N)C(=O)c1ccccc1 (stereo not drawn)	none (no result: JMJD2E inh, PNC inhibitor)
Nc1cc(Cl)ccc1O	ALDH1A1 inh 8.9µM, HPGD inh 10µM (no result: JMJD2E inh, PNC inhibitor)
CCCSC(=O)Cl	none (no result: JMJD2E inh, PNC inhibitor)
CCCCC/C=C\C/C=C\C/C=C\C/C=C\CCCC(=O)NCCc1ccc(O)c(O)c1	ALDH1A1 inh 16µM!, HPGD inh inconclusive (no result: PNC inhibitor)
CC(C)c1ccc(N2C(=O)NC(=O)/C(=C/c3cnc(-c4ccccc4)nc3)C2=O)cc1	ALDH1A1 inh 19µM, JMJD2E inh 8.9µM, HPGD inh 13µM
CCCCC/C=C\C/C=C\C/C=C\C/C=C\CCCC(=O)NCc1ccoc1	ALDH1A1 inh 18µM (no result: JMJD2E inh, PNC inhibitor)
Cc1cc(Cl)ccc1O	none (no result: JMJD2E inh, PNC inhibitor)
Nc1ccc(Cl)cc1N	ALDH1A1 inh 8.9µM (no result: JMJD2E inh, PNC inhibitor)
CC1OC(OC2C(O)CC(OC3C(O)CC(OC4CCC5(C)C(CCC6C5CCC5(C)C(C7=CC(=O)OC7)CCC65O)C4)OC3C)OC2C)CC(O)C1O (stereo not drawn)	none (no result: JMJD2E inh, PNC inhibitor)
CCCCC/C=C\C/C=C\C/C=C\C/C=C\CCCC(=O)NCCO	ALDH1A1 inh 10µM! (no result: PNC inhibitor)
COc1cccc(Oc2c(C)oc3cc(OC(=O)N(C)C)ccc3c2=O)c1	ALDH1A1 inh 22µM, JMJD2E inh inconclusive
NCCc1c[nH]c2ccc(O)cc12	none (no result: JMJD2E inh, PNC inhibitor)
CSc1ncc(/C=C2/C(=O)NC(=O)N(c3ccc(C(C)C)cc3)C2=O)cn1	ALDH1A1 inh 14µM, JMJD2E inh inconclusive, HPGD inh inconclusive
C(CCOCC1CO1)COCC1CO1 (stereo not drawn)	none (no result: JMJD2E inh, PNC inhibitor)
CCCCC/C=C\C/C=C\C/C=C\C/C=C\CCCC(=O)Nc1ccc(O)cc1	ALDH1A1 inh inconclusive, HPGD inh 35µM (no result: PNC inhibitor)
CCc1ccc(N2C(=O)NC(=O)/C(=C/c3ccsc3)C2=O)cc1	none (no result: HPGD inh, PNC inhibitor)
CCCN1[C@@H]2C[C@@H](O)CC[C@@H]2C[C@H]1C(=O)OC	none (no result: PNC inhibitor)
